# Reference: the supplement of paper PMC8728848
# About 410 targets per protein were measured; listed, in parts, are those with the strongest signals and a random draw of the rest.
# Tests used:
# Test in all cases: glycan array binding signal (z-score within array); higher = stronger binding
# Details in all cases: glycan notation: IUPAC condensed, linker removed
# [1] = molecular target: Gal6S(b1-4)Glc6S
# Outline: (§1)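 Columns mapping to the same glycan were averaged after glycan names were converted to IUPAC-condensed notation. The data come from 3228 arrays in the Consortium for Functional Glycomics database, limited to those with an available protein sequence. Binding is reported as a within-array Z-score averaged across arrays of one protein sequence and across linkers.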
# [2] = molecular target: Gal6S(b1-4)GlcNAc6S
# Outline: as §1
# [3] = molecular target: GalNAc(b1-4)GlcNAc6S
# Outline: as §1
# [4] = molecular target: GlcNAc(a1-4)Gal(b1-4)GlcNAc
# Outline: as §1
# [5] = molecular target: GlcNAc(a1-6)Gal(b1-4)GlcNAc
# Outline: as §1
# [6] = molecular target: GlcNAc(b1-3)Fuc
# Outline: as §1
# [7] = molecular target: GlcNAc(b1-3)Gal(b1-4)Glc
# Outline: as §1
# [8] = molecular target: GlcNAc(b1-3)Gal(b1-4)GlcNAc(b1-2)[GlcNAc(b1-3)Gal(b1-4)GlcNAc(b1-6)]Man(a1-6)[GlcNAc(b1-3)Gal(b1-4)GlcNAc(b1-2)Man(a1-3)]Man(b1-4)GlcNAc(b1-4)GlcNAc
# Outline: as §1
# [9] = molecular target: GlcNAc(b1-3)Gal(b1-4)GlcNAc(b1-3)Gal(b1-4)GlcNAc(b1-2)Man(a1-3)[GlcNAc(b1-3)Gal(b1-4)GlcNAc(b1-3)Gal(b1-4)GlcNAc(b1-2)Man(a1-6)]Man(b1-4)GlcNAc(b1-4)[Fuc(a1-6)]GlcNAc
# Outline: as §1
# [10] = molecular target: GlcNAc(b1-3)Gal(b1-4)GlcNAc(b1-3)Gal(b1-4)GlcNAc(b1-3)Gal(b1-4)GlcNAc(b1-2)[GlcNAc(b1-3)Gal(b1-4)GlcNAc(b1-3)Gal(b1-4)GlcNAc(b1-3)Gal(b1-4)GlcNAc(b1-6)]Man(a1-6)[GlcNAc(b1-3)Gal(b1-4)GlcNAc(b1-3)Gal(b1-4)GlcNAc(b1-3)Gal(b1-4)GlcNAc(b1-2)Man(a1-3)]Man(b1-4)GlcNAc(b1-4)[Fuc(a1-6)]GlcNAc
# Outline: as §1
# [11] = molecular target: GlcNAc(b1-3)Gal(b1-4)GlcNAc(b1-3)Gal(b1-4)GlcNAc(b1-3)Gal(b1-4)GlcNAc(b1-3)Gal(b1-4)GlcNAc(b1-2)[GlcNAc(b1-3)Gal(b1-4)GlcNAc(b1-3)Gal(b1-4)GlcNAc(b1-3)Gal(b1-4)GlcNAc(b1-3)Gal(b1-4)GlcNAc(b1-6)]Man(a1-6)[GlcNAc(b1-3)Gal(b1-4)GlcNAc(b1-3)Gal(b1-4)GlcNAc(b1-3)Gal(b1-4)GlcNAc(b1-3)Gal(b1-4)GlcNAc(b1-2)Man(a1-3)]Man(b1-4)GlcNAc(b1-4)[Fuc(a1-6)]GlcNAc
# Outline: as §1
# [12] = molecular target: GlcNAc(b1-3)Gal(b1-4)GlcNAc(b1-6)[GlcNAc(b1-3)Gal(b1-3)]GalNAc
# Outline: as §1
# [13] = molecular target: Man(a1-2)Man(a1-2)Man(a1-6)[Man(a1-3)]Man
# Outline: as §1
# [14] = molecular target: Man(a1-3)[Man(a1-6)]Man(a1-6)[Man(a1-3)]Man
# Outline: as §1
# [15] = molecular target: Neu5Ac(a2-3)Gal
# Outline: as §1
# [16] = molecular target: Neu5Ac(a2-3)Gal(b1-3)GalNAc(b1-4)[Neu5Ac(a2-8)Neu5Ac(a2-3)]Gal(b1-4)Glc
# Outline: as §1
# [17] = molecular target: Neu5Ac(a2-3)Gal(b1-3)GlcNAc(b1-2)Man
# Outline: as §1
# [18] = molecular target: Neu5Ac(a2-3)Gal(b1-4)GlcNAc(b1-3)Gal(b1-4)GlcNAc(b1-3)GalNAc
# Outline: as §1
# [19] = molecular target: Neu5Ac(a2-3)Gal(b1-4)GlcNAc(b1-3)GalNAc
# Outline: as §1
# [20] = molecular target: Neu5Ac(a2-3)Gal(b1-4)[Fuc(a1-3)]GlcNAc
# Outline: as §1
# [21] = molecular target: Neu5Ac(a2-6)Gal(b1-4)GlcNAc
# Outline: as §1
# [22] = molecular target: Neu5Ac(a2-6)Gal(b1-4)GlcNAc(b1-2)Man(a1-3)Man(b1-4)GlcNAc(b1-4)GlcNAc
# Outline: as §1
# [23] = molecular target: Neu5Ac(a2-6)Gal(b1-4)GlcNAc(b1-2)Man(a1-6)[Man(a1-3)]Man(b1-4)GlcNAc(b1-4)GlcNAc
# Outline: as §1
# [24] = molecular target: Neu5Ac(a2-6)Gal(b1-4)GlcNAc(b1-3)GalNAc
# Outline: as §1
# [25] = molecular target: Neu5Ac(a2-8)Neu5Ac(a2-3)[Gal(b1-3)GalNAc(b1-4)]Gal(b1-4)Glc
# Outline: as §1
# [26] = molecular target: Neu5Ac(a2-8)Neu5Gc(a2-3)Gal(b1-4)GlcNAc
# Outline: as §1
# [27] = molecular target: Neu5Ac(b2-6)GalNAc
# Outline: as §1
binder,measurement,setting,value
PX9961M-bvu-482-23-482 (Bacteroides vulgatus) (protein) WLDLAPSTQVDTETSINVLSDIEFTLNGIYSTMQSSDAYSGRLVYYGDVTGDDMQAVSSTKRTGNYYRFNFTKDNGPSSHWSYLYSIIQNCNLILMNVDKLSIDEDETEYKNDLKGQALAIRGMALFDLTRIFGYPYLKDNGASLGVPIVKELSTIDSKPARNTVAECYTEIISDLKNSTELLSGDFNKGKVNRWAAMTLLSRVYLYKGEYNEALTMAENAIKGAEKEGYALWTNEEYPTAWGNDASASNPGEILFEIVNLTTDSPGKESMGYLNSYNGYDDMCITCSFYQLLKKDPKDVRLKILSFDKKYYAYVNKYQPQQGENITDANIPLIRLSEAYLNAAEAAVQTGDNAKAVKYLNSIVQRANPENSVEGKTLTLENVLDERRKELVAEGHRMYDVIRNGMTVKRIDVKDSDINKTKHNTAYMEYDWNFHKILLPIPKKEMDANPNMKQNPGYVD,glycan array binding signal (z-score),[1],-0.529
same,glycan array binding signal (z-score),[2],-0.084
same,glycan array binding signal (z-score),[3],-0.209
same,glycan array binding signal (z-score),[4],-0.43
same,glycan array binding signal (z-score),[5],-0.826
same,glycan array binding signal (z-score),[6],0.451
same,glycan array binding signal (z-score),[7],-0.369
same,glycan array binding signal (z-score),[8],-0.33
same,glycan array binding signal (z-score),[9],0.761
same,glycan array binding signal (z-score),[10],1.99
same,glycan array binding signal (z-score),[11],1.58
same,glycan array binding signal (z-score),[12],0.464
same,glycan array binding signal (z-score),[13],0.455
same,glycan array binding signal (z-score),[14],2.74
same,glycan array binding signal (z-score),[15],-0.037
same,glycan array binding signal (z-score),[16],0.996
same,glycan array binding signal (z-score),[17],0.535
same,glycan array binding signal (z-score),[18],-0.629
same,glycan array binding signal (z-score),[19],0.638
same,glycan array binding signal (z-score),[20],-0.48
same,glycan array binding signal (z-score),[21],0.329
same,glycan array binding signal (z-score),[22],-0.834
same,glycan array binding signal (z-score),[23],0.152
same,glycan array binding signal (z-score),[24],-0.573
same,glycan array binding signal (z-score),[25],-0.531
same,glycan array binding signal (z-score),[26],18
same,glycan array binding signal (z-score),[27],-0.083
